Many of the other results were omitted from the sample, so hits are more common in it than they were.
Tgondii IFNg: T. gondii growth inhibition with IFN-gamma, primary screen, cell-based. Toxoplasma gondii growth in IFN-gamma-treated host cells; active compounds read low. activity change, negative = inhibition, % (concentration not given with the values). actives 3.8% (n = 69,000). AID 1259416, 2018; in the data active = activity change below about -70%, passing the limit was not always enough;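 note: host cells are HeLa cells infected with Toxoplasma gondii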
The depositor's hits bear a star; i = inactive.

SMILES	Tgondii IFNg
CSc1ccc(-c2noc(-c3c(O)c4cc(C)ccc4[nH]c3=O)n2)cc1	17
COc1cccc(C(=O)NCCc2csc(-c3ccc(F)cc3)n2)c1OC	13
Cc1noc([C@@]23COC[C@@H]2CN(C(=O)c2csc(C)n2)C3)n1	-2
CCc1noc(CC)c1C(=O)Nc1nc(CS(=O)(=O)c2ccc(C)cc2)cs1	-66
CC(=O)Nc1ccc(-c2ccc(S(C)(=O)=O)cc2)c2cccnc12	2
Nc1ncnc2c1ncn2[C@@H]1O[C@H](CO)[C@@H](O)[C@H]1O	14
COc1cccc(C(=O)N2CCc3c([nH]c4ccccc34)C2c2ccc(C)cc2)c1 (configuration not stated)	-126*
CCOC(=O)c1nc(Nc2cc(C)ccc2C)c2ccccc2n1	-26
COc1cc2c(cc1CN1CCC3(CCCNC3=O)CC1)CCCC2	20
Cc1ccc(S(=O)(=O)N=Nc2c(O)[nH]c3ccccc23)cc1	31
Cc1c(NC(=O)Cc2ccccc2)c(=O)n(-c2ccccc2)n1C	6
COc1cccc(NC(=O)C[C@H]2CC[C@H]3[C@H](COc4ccc(NS(=O)(=O)c5cccc(F)c5)cc4C(=O)N3C)O2)c1	-23
O=S(=O)(Cc1cc(Cl)sc1Cl)c1ccc(Cl)cc1	-101*
COC(=O)c1ccc(NC(=O)C(=O)NCCc2sc(-c3ccccc3)nc2C)cc1	-45
COc1cccc(C#Cc2ccc3c(c2)O[C@H](CN(C)C(=O)CN2CCOCC2)[C@@H](C)CN([C@@H](C)CO)S3(=O)=O)c1	-50
Cc1cc(C(=O)N2CCC(COc3ccccn3)CC2)c2cccc(Cl)c2n1	29
Fc1ccc(C(c2ccc(F)cc2)N2CCN(Cc3cnc[nH]3)CC2)cc1	-3
CCCCCCn1c(=O)c2c(ncn2C)n(C)c1=O	16
Cc1csc2c(N3CCc4nnc(C5CCCO5)n4CC3)ncnc12 (configuration not stated)	1
CCCn1cnnc1CN(C)Cc1nc[nH]c1C	1
Cc1cc(C)n2nc(C(=O)NCCOC(C)C)nc2n1	14
Cc1c(C(=O)NCCSc2nccn2C)nnn1-c1ccccc1F	349
CN(C)c1ccc(CNC(=O)Cn2ncc3c(N4CCCCC4)ncnc32)cc1	31
CCCCCCCc1nc2c(=O)[nH]c3ccccc3c2o1	0
CSc1ccc(NC(=O)N2CCC(c3nc(C(=O)N(C)C)c(C)o3)CC2)cc1	-26
SMILES	Tgondii IFNg
Cc1nc(C)c(C(=O)N2CCC(C(=O)N3CCCCCC3)C2)o1 (configuration not stated)	-11
C[C@@H]1CN([C@H](C)CO)C(=O)c2cc(C#CC3(O)CCCC3)cnc2O[C@H]1CN(C)S(=O)(=O)c1cccc(F)c1	i
O=C(c1ccc(F)c(F)c1)N1CCN(S(=O)(=O)c2cc3c4c(c2)CCC(=O)N4CCC3)CC1	-7
Cc1cc2nc(C)c(CCC(=O)Nc3ncc(-c4ccccc4)n3C)c(C)n2n1	14
COc1ccc2nc(CCn3cnnc3)[nH]c2c1	4
Cc1ccsc1[C@@H]1CCN(C(=O)c2coc3c2C(=O)CCC3)C[C@H]1O	2
O=C1CCc2cc(S(=O)(=O)Nc3ccc(Cl)cc3)cc3c2N1CC3	-17
COc1ccccc1-c1nc(CSc2nc3c(=O)[nH]cnc3n2-c2ccccc2)c(C)o1	-21
CC1(C)CC(=O)c2c(nc3ccccc3c2N)C1	23
Cc1cccc(NC(=O)N2CCC3(CC2)CC(CC(=O)N(C)C)c2ccccc2O3)c1 (configuration not stated)	-9
CC1Cc2cc(CN(C)C(=O)Cn3c(=O)oc4ccc(Cl)cc43)ccc2O1 (configuration not stated)	-92*
Cc1nc2ncc(-c3cc(NCc4ccccn4)nc4[nH]ccc34)cc2[nH]1	-1
Cc1nnn2c1COC(CNC(=O)c1ccc[nH]1)C2 (configuration not stated)	8
OC(CNCc1cc2ccccc2s1)C(F)(F)F (configuration not stated)	-86*
CCCN(C)C[C@@H]1Oc2cc(/C=C/c3ccccc3)ccc2S(=O)(=O)N([C@H](C)CO)C[C@@H]1C	9
c1ccc(-c2cc3ncnc(NCc4ccc5c(c4)OCO5)c3s2)cc1	-105*
Cc1nnc2n1CC(c1cccc(C(=O)Nc3ncc(Cc4ccccc4F)s3)c1)CC2 (configuration not stated)	-48
Cc1cnc(CNC(=O)c2nc(-c3cn(Cc4ccccc4)c(C)n3)n3ccccc23)cn1	-2
CCNc1ccnc(-c2cnc3ccccc3c2)n1	13
O=C(Cn1ncc2c(N3CCN(c4ccccn4)CC3)ncnc21)NCc1ccccc1Cl	-92*
CCOc1cc(CCC(=O)N2CCCc3c(Cl)cc(Cl)c(O)c32)on1	-87*
O=C(NCCN1CCOCC1)c1csc(-c2ccc(N3CCCC3)nc2)n1	-100*
CN(C)C(=O)CN1CC[C@@H](N(C)C)[C@H]1Cc1ccccc1	2
O=C(Nc1cc(C(F)(F)F)cc(C(F)(F)F)c1)c1cc(Cl)ccc1O	-80*
CCOc1ccc(CNC(=O)Cn2ncc3c(N4CCCCCC4)ncnc32)cc1OCC	76
SMILES	Tgondii IFNg
COc1cc2c(cc1CN1CCC(NC(C)=O)(c3ccc(F)cc3)CC1)CCC2	-11
Cn1c(=O)[nH]c(=O)c2c1nc1oc(-c3ccc(Br)cc3)cn12	-7
Cc1ccccc1C(=O)O/N=C1\C(=O)c2ccccc2-c2ccccc21	-86*
N#Cc1c(NC(=O)C2CC(c3cccc(Br)c3)=NO2)sc2c1CCC2 (configuration not stated)	-20
COCCN1C2(CCN(S(=O)(=O)C3CC3)C2)c2ccccc2S1(=O)=O (configuration not stated)	74
C[C@@H]1CN(C(=O)Nc2ccccc2)CC[C@@]12CCC(C(=O)NCC1CC1)O2 (some centres not stated)	0
CCN(CC)CCNC(=O)c1c(C)[nH]c(/C=C2\C(=O)Nc3ccc(F)cc32)c1C	-75*
CC(C)(C)c1ccc(C(=O)Nc2ccc3oc(-c4ccccc4)nc3c2)cc1	-84*
O=C(Cn1ncc2c(N3CCCCCC3)ncnc21)NCc1cccc(Br)c1	-23
Cc1ccc(NC(=O)CN2C(=O)CCc3cc(S(=O)(=O)N4CCC(C)CC4)ccc32)cc1	19
Brc1ccc2[nH]c3c(Br)cc(Br)cc3c2c1	16
COc1ccc(F)c([C@@H]2NC(=O)CC[C@H]2NCc2cn[nH]c2-c2ccccc2)c1	-1
